Experiment [1] can be described thus: qHTS Assay for Identifying Gametocytocidal Compounds (AID 743244).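 Also: % is scaled to controls: 0 for no effect and ±100 for the full control effect; actives lower the fluorescent signal which means gametocytes are killed.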 Particulars: P. falciparum 3D7 stage III-V gametocytes, alamarBlue, 72 h; max response: stronger effect = lower value. The essentials: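 P. falciparum 3D7 stage III–V gametocytes (20,000 cells/well) were exposed to compounds for 72 h at 37 °C, 5% CO2. AlamarBlue was then added for 24 h; decreased resorufin fluorescence (Ex 525/Em 598 nm) indicated loss of viability.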
(In general: In qHTS, concentration-response curves come from the screen itself.)

A short description of experiment [2]: qHTS for small molecule inhibitors of Yes1 kinase: Counter Assay (AID 686950).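 Also: no kinase present so only ADP-Glo detection of a fixed ADP amount is tested; luminescence from ADP-Glo reporting ADP in a fixed ATP and ADP mixture; 0% = DMSO wells with ATP plus ADP and -100% = ATP-only wells without ADP.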 The essentials:
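No kinase present; 0.08 mM ATP + 0.02 mM ADP in 50 mM Tris pH 7.5, 10 mM MgCl2, 150 mM NaCl, 1 mM DTT; 20 min compound preincubation, 60 min RT, ADP-Glo luminescence, normalized to ATP/ADP (max) and ATP-only (min).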

The nature of experiment [3]: qHTS profiling of the MIPE4 collection as inhibitors of Plasmodium falciparum (3D7) proliferation (AID 743344; call rule not given here;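 also: scaled between DMSO vehicle wells and 0.29 µM artemisinin as full inhibition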). The note with it: P. falciparum 3D7 in erythrocytes, SYBR Green DNA fluorescence, 72 h; at 28.5 µM (top of the series). The gist of the method: (§1)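 Parasite DNA was quantified by SYBR Green I fluorescence (ex 485, em 535 nm) after overnight lysis in saponin/Triton buffer at room temperature. Cultures at 0.3% parasitemia and 2.5% hematocrit were first exposed to compound for 72 h at 37 C; signals were normalised to artemisinin (0.29 uM) and vehicle wells.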

Experiment [4] can be described thus: qHTS profiling of the MIPE4 collection as inhibitors of Plasmodium falciparum (DD2) proliferation (AID 743345; call rule not given here). Particulars: P. falciparum Dd2 in erythrocytes, SYBR Green DNA, 72 h; at 28.5 µM (top of the series). The essentials: as §1
The nature of experiment [5]: qHTS profiling of the MIPE4 collection as inhibitors of Plasmodium falciparum (DD2) proliferation (Rep 2) (AID 743346; call rule not given here). The note with it: P. falciparum Dd2 in erythrocytes, SYBR Green DNA, 72 h; at 28.5 µM (top of the series). An excerpt:
Plasmodium falciparum is a virulent malarial parasite that kills 1-2 million people worldwide each year. Transmitted by mosquitoes, the sporozoite form of the parasite enters the blood stream to infect hepatocytes, where they become merozoites that infect red blood cells (erythrocytes). Within erythrocytes, merozoites begin a […] cycle of growth and division, after which the parasite is released to infect new red blood cells. Gametocytes, which form within erythrocytes as well, circulate in the bloodstream and are ingested by the mosquito, thereby completing the life cycle. To profile malarial isolates for differential chemical responses and to identify inhibitors of malarial growth, an assay that measures P. falciparum growth and replication within erythrocytes was employed. […] Because mature erythrocytes lack DNA, only Plasmodium-derived DNA is detected.
The SYBR Green viability assay was adapted from a method described previously (Plouffe et al., 2008). […] The following morning, fluorescence intensity at 485(14) nm excitation and 535(25) nm emission wavelengths was measured on an EnVision (Perkin Elmer) plate reader. Plate reads were normalized relative to the control inhibitor (0.29 uM artemisinin) and vehicle (DMSO) wells present on each plate and then corrected by an algorithm using vehicle-only control plates at the beginning and end of the compound plate stack.

Experiment [6] can be described thus: qHTS profiling of the MIPE4 collection as inhibitors of Plasmodium falciparum (HB3) proliferation (AID 743347; call rule not given here;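 also: plate controls were DMSO vehicle wells for no effect and artemisinin wells for full effect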). The note with it: P. falciparum HB3 in erythrocytes, SYBR Green DNA, 72 h; at 28.5 µM (top of the series). The gist of the method: as §1

Several values for one entry are separate records, joined by “and”; a condition that tells them apart may be missing. Equal entries are not always repeated. Results filed as inconclusive are left out. Activity calls are given as the source filed them. Unless noted, calls follow the shape of the dose curve; as a rule, active = well fitted curve in the direction sought with a large enough effect; inconclusive = small, poorly fitted or top-dose-only effect, or another doubt; inactive = no such curve, though single readings can be large; an effect the other way counts as inactive or inconclusive.

For `CC(C)(C)CC(=O)OCC(=O)[C@@]12OC(C)(C)O[C@@H]1C[C@H]1[C@@H]3CCC4=CC(=O)C=C[C@]4(C)[C@@]3(F)[C@@H](O)C[C@@]12C`, in experiment [1], the max response is -15% (inactive).

As for `COc1cc(O)c2c(c1)/C=C/C[C@H](O)[C@H](O)C(=O)/C=C\C[C@H](C)OC2=O`, in experiment [2], the molecule was classed as inactive.

For `Nc1ncnc(Nc2ccc(Cl)cc2)n1`, the max response in experiment [1] was -12% (inactive).

With `O.O=C([O-])CC([S-])C(=O)[O-].[Au+].[Na+].[Na+]` (stereo not given), the max response in experiment [1] is -19.1% (inactive).

`COC(=O)C1=C(C)NC(C)=C(C(=O)O[C@H]2CCN(Cc3ccccc3)C2)[C@H]1c1cccc([N+](=O)[O-])c1`: in experiment [1], the max response is 22.4% (inactive).

As to `CC1(C)C2CC[C@]3(C)[C@H](C(=O)C=C4[C@@H]5C[C@@](C)(C(=O)O)CC[C@]5(C)CC[C@]43C)[C@@]2(C)CC[C@@H]1O[C@H]1O[C@H](C(=O)O)[C@@H](O)[C@H](O)[C@H]1O[C@@H]1O[C@H](C(=O)O)[C@@H](O)[C@H](O)[C@H]1O` (stereo not given in full), in experiment [1], the max response is -0.804% (inactive).

Turning to `CCN(CC)c1ccc(N=Nc2ccc(S(=O)(=O)N(C)C)cc2)c(S(=O)(=O)NCC[n+]2ccccc2)c1`, the max response in experiment [1] was 1.66% (inactive).

With `CC#CCC(C)[C@H](O)/C=C/[C@@H]1[C@H]2c3cccc(CCCC(=O)O)c3O[C@H]2C[C@H]1O` (stereo not given in full), the max response in experiment [1] is 6.65% (inactive).

As for `Nc1c(CC(=O)O)cccc1C(=O)c1ccccc1`, the max response in experiment [1] is -9.51% (inactive) and 6.92% (inactive).

In the case of `O=C(O)c1cc2ccccc2c(Cc2c(O)c(C(=O)O)cc3ccccc23)c1O`, the max response in experiment [1] is 60.7% (inactive).

Regarding `CCC(CN)CC(C)CCNCC(O)CNCC(C)CC(CC)CN` (stereo not given), the max response in experiment [1] was -11% (inactive).

`OC(CN1CCCCC1)c1cc(-c2ccccc2)on1` (stereo not given): the max response in experiment [1] is -4.26% (inactive).

For `Cc1[nH]cnc1C[C@H]1CCc2c(C)c3ccccc3n2C1=O`, the max response in experiment [1] was 6.9% (inactive).

On to `COc1cc([C@@H]2c3cc4c(cc3C(O[C@@H]3O[C@@H]5COC(c6cccs6)O[C@H]5[C@H](O)[C@H]3O)C3COC(=O)[C@@H]32)OCO4)cc(OC)c1O` (stereo not given in full), for which the max response in experiment [1] was -13.4% (inactive).

As for `c1cnc2cc3c(cc2n1)[C@@H]1CNC[C@H]3C1`, in experiment [1], the max response was 0.0621% (inactive).

`O=P(O)(O)C(O)(Cc1cnc2ccccn12)P(=O)(O)O`: the max response in experiment [1] was -4.82% (inactive).

In the case of `O=C(Cn1c(=O)sc2ccc(Cl)cc21)N1CCN(CCO)CC1`, the max response in experiment [1] is -8.47% (inactive).

`CCN(CC)CCOC(=O)c1ccc(N)cc1Cl`: the max response in experiment [1] is -6.93% (inactive).

`CCC(=O)Oc1ccc2c(c1)CC[C@@H]1[C@@H]2CC[C@]2(C)[C@@H](OC(=O)CC)CC[C@@H]12`: the max response in experiment [1] was -6.54% (inactive).

Take `CO/N=C(\C(=O)N[C@@H]1C(=O)N2C(C(=O)OCOC(=O)C(C)(C)C)=C(/C=C\c3scnc3C)CS[C@H]12)c1csc(N)n1`: the max response in experiment [1] was -6.43% (inactive).

In the case of `CCOC(=O)COc1ccc2c(C)c(CCN(CC)CC)c(=O)oc2c1`, the max response in experiment [1] is 15% (inactive).

Take `CC(CN(C)C)CN1c2ccccc2S(=O)(=O)c2ccccc21` (stereo not given): the max response in experiment [1] is -15.2% (inactive).

`COc1ccc(CNCC(O)COc2ccc3[nH]c(=O)ccc3c2)cc1OC` (stereo not given): in experiment [1], the max response is -1.67% (inactive).

For the molecule `CCC(=O)OCC(=O)[C@@]1(OC(=O)CC)[C@@H](C)C[C@H]2[C@@H]3CCC4=CC(=O)C=C[C@]4(C)[C@@]3(Cl)[C@@H](O)C[C@@]21C`, the max response in experiment [1] is 0.406% (inactive).

For the molecule `CN1CC(O)c2cc(N=NC(N)=O)c(O)cc21` (stereo not given), in experiment [1], the max response is -4.67% (inactive).

For `CS(=O)(=O)Nc1cc2occ(NC=O)c(=O)c2cc1Oc1ccccc1`, the max response in experiment [1] is -2.7% (inactive).

Consider `CC1(C)S[C@@H]2[C@H](NC(=O)C(C(=O)Oc3ccc4c(c3)CCC4)c3ccccc3)C(=O)N2[C@H]1C(=O)O` (stereo not given in full), for which the max response in experiment [1] is 5.21% (inactive).

With `CCCCCCCCCCCCCCCC(=O)OC[C@@H](COP(=O)([O-])OCC[N+](C)(C)C)OC(=O)CCCCCCCCCCCCCCC`, the max response in experiment [1] is 1.44% (inactive).

As for `Cc1ccccc1CNc1ncnc2c1ncn2[C@@H]1O[C@H](CO)[C@@H](O)[C@H]1O`, the max response in experiment [1] was -9.34% (inactive).

Consider `c1ccc2c(CCC3CCNCC3)c[nH]c2c1`, for which the max response in experiment [1] was -9.29% (inactive).

For the molecule `CCOC(=O)[C@H](CCc1ccccc1)N[C@H]1CCCN2CCC[C@@H](C(=O)O)N2C1=O`, the max response in experiment [1] is -15.1% (inactive).

`NCCC[C@H](N)C(=O)O`: the max response in experiment [1] was -1.29% (inactive).

Molecule `N[C@@H](C(=O)N[C@H]1C(=O)N2C(C(=O)O)=C(Cl)CC[C@H]12)c1ccccc1` came in with a parasite growth, % of DMSO control in experiment [3] of 101%. Moreover, the parasite growth remaining, % of DMSO control (lower = more inhibition) in experiment [4] worked out at 100%. In addition, in experiment [5], the parasite growth, % of control (lower = inhibition) was 78.4%. The growth, % of control in experiment [6] came to 104%.

Molecule `CC(=O)NC[C@H]1CN(c2ccc(N3CCSCC3)c(F)c2)C(=O)O1` yielded a parasite growth, % of DMSO control in experiment [3] of 91.5%. In addition, the parasite growth remaining, % of DMSO control (lower = more inhibition) in experiment [4] is 103%. In experiment [5], the parasite growth, % of control (lower = inhibition) worked out at 186%. Also, the growth, % of control in experiment [6] is 110%.

(Values after PubChem BioAssay (NCATS).)
